PP5 primary – inhibitors of human protein phosphatase 5 (PP5). P53041. purified PP5c, OMFP substrate fluorescence. inhibition, % at 6.7 µM. 320,000 tested, 0.18% active. AID 1987;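 active = inhibition above the campaign's mean inhibition across all tested compounds plus 3 SD, cut at about 9.5% in these data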;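 note: 0% = DMSO only and 100% = 100 µM cantharidin control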
Target sequence (P53041 whole entry, looked up): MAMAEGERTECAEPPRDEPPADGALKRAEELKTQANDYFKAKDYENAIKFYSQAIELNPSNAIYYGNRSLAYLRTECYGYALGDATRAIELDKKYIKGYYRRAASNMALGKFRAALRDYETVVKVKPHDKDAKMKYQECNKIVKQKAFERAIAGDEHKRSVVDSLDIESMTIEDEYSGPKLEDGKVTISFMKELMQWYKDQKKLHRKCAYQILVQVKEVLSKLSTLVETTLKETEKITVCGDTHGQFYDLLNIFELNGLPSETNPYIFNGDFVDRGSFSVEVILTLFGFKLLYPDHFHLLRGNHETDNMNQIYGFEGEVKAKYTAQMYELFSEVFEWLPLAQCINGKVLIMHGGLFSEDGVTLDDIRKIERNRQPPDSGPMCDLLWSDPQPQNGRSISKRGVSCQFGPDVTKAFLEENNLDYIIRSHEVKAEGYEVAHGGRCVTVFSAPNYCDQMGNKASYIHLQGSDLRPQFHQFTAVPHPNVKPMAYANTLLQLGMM
Calb FLC – affects C. albicans growth with fluconazole; 300,000 tested, 0.57% active; growth inhibition, % (concentration not given with the values); C. albicans CaCi-2 (fluconazole-resistant clinical isolate) + fluconazole, Alamar Blue growth, 48 h;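 active = growth inhibition above about 58% in most replicates, limit read from the data, passing the limit was not always enough; inconclusive = exactly half the replicates above a set limit; inactive = most replicates below a set limit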;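 note: all wells also contain fluconazole at 8 µg/ml as a sub-toxic cotreatment; 0% = median of DMSO wells and 100% = median of geldanamycin control wells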
PP1 inh – PP1-alpha (human) inhibition in PP5 counter-screen; P62136; purified PP1alpha, OMFP fluorescence; inhibition, % at 6.7 µM; 320,000 tested, 0.9% active; AID 2235;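 active = inhibition above the mean inhibition of all tested compounds plus 3 SD, computed separately for each screening campaign, cut at about 15% in these data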
CSC inhib – cancer stem cell inhibition; cancer stem cell-like cells viability, luminescence; inhibition, % at 7.5 µM; 300,000 tested, 1.1% active; AID 2717; in the data active = inhibition above about 75%; inconclusive = no clear call, values can overlap the other calls; tested in HMLE shEcad cells
ALR inh – inhibitors of human sulfhydryl oxidase ALR; P55789; purified ALR, DTT oxidation, H2O2 HRP-luminol luminescence; inhibition, % (no concentration beside the values); 290,000 tested, 3.8% active; AID 485317;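 active = mean replicate inhibition above about 79%, with every replicate also reaching it, limit read from the data; inconclusive = only one of the two criteria met; inactive = mean below limit and not every replicate reaching it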
An asterisk follows results filed as active; ? = inconclusive; / = no result given. An excerpt weighted towards active compounds, which were near 5.4% of everything screened.

SMILES	PP5 primary	Calb FLC	PP1 inh	CSC inhib	ALR inh
CC(C)c1ccc(N2C(=O)NC(=O)/C(=C\C=C\c3ccco3)C2=O)cc1	1	-1	11	99*	19
COc1cccc(NP(=O)(Oc2ccc(Cl)cc2)Oc2ccc(Cl)cc2)c1	2	20	1	77*	-1
CNC(C)Cc1ccccc1Sc1ccc(O)cc1 (configuration not stated)	-1	6	1	8	99*
CCOc1ccc(-c2cc(C)[n+](CCO)c(-c3ccc(OCC)cc3)c2)cc1	2	92*	0	/	/
O=[N+]([O-])c1ccc(N2CCNCC2)cc1NCc1ccco1	-5	-13	-1	9	/
CCC1C=CC=CC[C@H](C)[C@@H](O)[C@](C)(O)C(=O)[C@@H](C)[C@H](O)[C@@H](C)C(=O)[C@H](C)[C@@H](O)[C@H](C)C=CC(=O)OC2[C@@H](C)C(CC1)OC1(CC[C@@H](C)C(C[C@H](C)O)O1)[C@@H]2C (some centres not stated)	8	/	2	99*	/
NC(Cc1cc(O)c(O)cc1O)C(=O)O (configuration not stated)	0	/	69*	-2	/
COc1ccc(SCC2CN(C)CCC2c2ccc(F)cc2)cc1 (configuration not stated)	1	-9	-3	29	2
O=C1NC(=O)N(c2cccc(Cl)c2)C(=O)/C1=C\c1ccc(Sc2nc3ccccc3[nH]2)o1	1	4	8	-2	69
Cc1ccc(N2C(=O)NC(=O)/C(=C/c3cnc(-c4ccccc4)nc3)C2=O)cc1C	3	3	4	-10	8
CN1CCN(c2ccc([N+](=O)[O-])c(NCc3ccco3)c2)CC1	-2	-23	0	93*	-8
C=CCN1C(=O)NC(=O)/C(=C/c2cc3c4c(c2)CCCN4CCC3)C1=O	-1	3	5	2	99*
O=C1NC(=O)N(c2ccccc2)C(=O)/C1=C/c1ccc(Sc2ccccc2)o1	-1	10	0	28	97*
CCn1cc(C(=O)c2ccccc2)c2ccccc21	4	97*	2	/	5
CCN(CC)c1ccc(N=Cc2c(O)n(-c3ccccc3)c(=O)[nH]c2=O)cc1	-1	21	-3	10	81*
CC(C)COC(=O)c1ccccc1C(=O)OCC(C)C	3	-2	-3	-1	-23
COc1ccc(Cn2c(O)c(/C=N/NC(=O)c3ccccc3)c(=O)[nH]c2=O)cc1	0	81*	5	-5	37
COc1cc(CN=Cc2c(O)n(C(C)(C)C)c(=O)[nH]c2=O)cc(OC)c1	0	0	-2	-5	/
Clc1ccccc1CN1CCN(c2ccccc2)CC1	-1	-13	0	/	99*
Oc1ccc(/C=N/NP(=S)(c2ccccc2)c2ccccc2)cc1O	3	37	1	35	99*
O=C(/C=C/c1ccccc1)c1c(O)n(CCc2ccccc2)c(=O)[nH]c1=O	-3	4	4	42	-12
OC(Cc1ccccc1)(c1ccccc1)C1CN2CCC1CC2 (configuration not stated)	0	-13	-2	-19	0
CC(C)N1C(=O)/C(=C/C=C/c2ccco2)C(=O)N(Cc2ccco2)C1=O	2	-2	7	47	98*
NC(=O)c1ccc(C(=O)Nc2ccc([As](=O)(O)O)cc2)cc1	-3	1	-2	-11	-1
CN(C)c1ccc(/C=C2/C(=O)NC(=O)N(Cc3ccco3)C2=O)cc1	3	10	-2	-9	19
SMILES	PP5 primary	Calb FLC	PP1 inh	CSC inhib	ALR inh
S=P(Nn1cnnc1)(c1ccccc1)c1ccccc1	2	9	-3	2	1
O=C1NC(=O)N(c2ccccc2F)C(=O)/C1=C/c1ccc(Sc2nc3ccccc3[nH]2)o1	0	/	0	-9	98*
Oc1ccc(/C=N/NP(=S)(c2ccccc2)c2ccccc2)c(O)c1O	2	104*	0	-16	99*
O=C(c1ccccc1)c1ccc(N=Nc2c(O)[nH]c(=O)[nH]c2=O)cc1	-3	1	-1	-7	2
COc1ccc(Cn2c(O)c(/C=N/NC(=O)c3ccncc3)c(=O)[nH]c2=O)cc1	2	2	1	-14	-20
Cc1ccc(-c2cc(-c3ccccc3)cc(-c3ccccc3)[n+]2-c2ccccc2C(=O)O)cc1	5	96*	-4	-3	-31
CC12CCC3C(CC=C4CC(O)CCC43C)C1C/C(=C\c1ccccc1F)C2=O (configuration not stated)	0	-6	-3	99*	-17
CN(C)P(=O)(C(Cl)=C(N1CCCCC1)N1CCCCC1)N(C)C	2	1	-2	-5	98*
